Data on 46 molecules can be found in PubChem BioAssay AID1671193 (National Center for Advancing Translational Sciences (NCATS), 2021).

The campaign covered roughly 150,000 compounds. About 180 (0.12%) were called active. About 6% were inconclusive and are not listed. What follows is part of a selection rich in actives, with near analogues and random picks from the rest. Where a call stands in place of a potency, no number is given. Values without a mark were called inactive. The call rests on the fitted dose curve; in most records, active means well fitted cell-killing curve with a large enough effect; inconclusive means small, poorly fitted or top-dose-only effect, or effect the other way; inactive means flat fitted curve, though single readings scatter.
Potency means the concentration at half of the fitted maximal effect.

The test can be described thus: GF-AFC viability counterscreen for inhibitors of alpha-synuclein gene (SNCA) expression. Further: nearly all actives have a fitted effect of over 30% in size. The following applies: HEK-293-SNCA-luc viability, GF-AFC fluorescence, 24 h; series mostly up to 57.1 µM. The source says: Assay Submitter (PI): Daniel R. Scoles Ph.D.
Department of Neurology, University of Utah, Salt Lake City, Utah
Accumulation of alpha-synuclein is a main underlying pathological feature of Parkinson's disease (PD) and alpha-synucleinopathies, for which lowering expression of the alpha-synuclein gene (SNCA) is a potential therapeutic avenue. Using a cell-based luciferase reporter of SNCA expression we performed a quantitative high throughput screen (qHTS) of 155,885 compounds in dose response. The screening assay was generated using genome editing to insert the luciferase gene downstream and in frame of the SNCA gene in HEK-293 cells (1). A viability counterscreen using GF-AFC was used to eliminate cytotoxic and false positive compounds. After in silico analysis (clustering, removal of frequent hitter nuisance chemotypes), inhibitor compounds from the primary screen were selected for follow up and re-tested at 11-doses in the SNCA-luc cells (luciferase and GF-AFC confirmation), and in CMV-luc expressing cell line to flag general transcriptional repressors.
Described herein are the results of the GF-AFC viability counterscreen for SNCA inhibitors; inactivity (no decrease in fluorescence signal, not cytotoxic) is the desired output for this assay.
1. Dansithong, W., Paul, S., Scoles, D. R., Pulst, S. M., and Huynh, D. P. (2015) Generation of SNCA Cell Models Using Zinc Finger Nuclease (ZFN) Technology for Efficient High-Throughput Drug Screening. PLoS ONE 10, e0136930.
SEQUENCE No. (e.g., 1, 2, 3, etc.); […] (e.g., Cells, Incubation, Reagent, etc.); VALUE; DESCRIPTION
1; Cells; 4 uL; Dispense 1500 HEK-293-SNCA-luc cells/well into Greiner 1536-well white / solid bottom tissue culture treated plate. The plate was covered with metal lids with gas-exchange holes.
2; Incubate; 24 hours; Incubate at 37C, 5% CO2, 95% RH.
3; Compounds; 23 nL; Compounds and controls were transferred via a Kalypsys Pin Tool (Wako USA) equipped with a 1536-slotted pin array. The plate was covered with metal lids with gas-exchange holes.
4; Incubate; 24 hours; Incubate at 37C, 5% CO2, 95% RH.
5; Dispense; 1 uL; Dispense Gly-Phe-7-amino-4-trifluoromethylcoumarin (GF-AFC, prepared at 125 uM in PBS) was added. The plate was covered with metal lids with gas-exchange holes.
6; Incubate; 30 min; Incubate at 37C, 5% CO2.
7; Detector; Fluorescence; Measure fluorescence with ViewLux microplate reader (PerkinElmer) equipped with 405/10 excitation and 540/25 emission filters.
8; Dispense; 3 uL; Dispense ONE-Glo ([…]) lucifase detection reagent was added to each well. Plates were covered with metal lids with gas-exchange holes.
9; Incubate; 15 min; Incubate at room temperature.
10; Detector; Luminescence; Measure luminescence with ViewLux microplate reader (PerkinElmer) equipped with clear filters.
NOTES (numbers refer to sequence above)
1; HEK-293-SNCA-luc were cultured and suspended in phenol-red free DMEM (4.5 g/L glucose, 25 mM HEPES, cat #21063 (Thermo)).
3; Compounds were added to the assay plate in an 11-point intra plate dose response, 1:3 titration in DMSO with a final concentration range of […]. Vehicle-only plates, with DMSO being pin-transferred to every well, were inserted at the beginning of screening runs to confirm expected assay performance. Activity was normalized to wells containing medium only (-100% activity, full inhibition) and SNCA-luc cells treated with DMSO vehicle control (0% activity), contained on the same plate as test samples.
10; Signals were analyzed, and dose-response curves were fit using the Hill equation. Compounds in curve classes -1.1, -1.2, -2.1, -2.2 in the SNCA-luc assay were considered active. Compounds were eliminated from further consideration if also active (curve class -1.1, -1.2, -1.3, -1.4, -2.1, -2.2, -2.3, -2.4) in the GF-AFC cytotoxicity assay.
For the molecule `CCCS(=O)(=O)c1ncc(Cl)c(C(=O)Nc2scc(-c3ccccc3)c2C(=O)OCC)n1`, the Potency result is “inactive”. In the case of `COc1ccccc1Nc1ccnc(N2CCC(C(=O)NCc3cccc(Cl)c3)CC2)n1`, the Potency entry is “inactive”. On the same count and under the same terms, the same measure for `COCCN(C)Cc1ccc(CC2CCN(C(=O)C3(c4ccc(OC)cc4)CC3)CC2)cc1`: “inactive”; for `Cc1ccc(S(=O)(=O)N2CCCC(Cn3c(C4CC4)nc4cccnc43)C2)cc1C` (stereo unspecified): “inactive”; for `O=C(Nc1cc(-c2cccnc2)nn1-c1ccccc1)c1ccccc1F`: “inactive”. On to `O=C1NCCCCCN(S(=O)(=O)c2ccc3c(c2)CCC3)[C@H]2CCCC[C@@H]12`, for which the Potency entry is “inactive”. Still for that read-out and setting: then `O=C(c1ccc(C(F)(F)F)cc1)N1CCCC(C(=O)N2CCC(c3nc4ccncc4[nH]3)C2)C1` (stereo unspecified), with “inactive”; and `CCc1cccc(NC(=O)N2[C@@H]3CC[C@H]2CC(NC(=O)c2ccc(F)cc2)C3)c1` (stereo partly specified), with “inactive”; and `COc1ccc(S(=O)(=O)N2CCC(n3cnnc3-c3ccccc3)CC2)cc1Cl`, with “inactive”.

As to `Cc1cccnc1CN1CCN(C(=O)Cn2nnnc2CN2CCCC2)CC1`, the Potency result is “inactive”. On the same count and under the same terms, the same measure for `COc1ccc(-n2nc(C)c([C@@H]3C=C[C@@H](NC(=O)Nc4ccccc4)C3)c2C)cc1`: “inactive”. The same measure, in the same setting: the same measure for `CCC1Oc2ccc(NC(=O)c3c(F)cccc3F)cc2CN(CCc2ccc(F)cc2)C1=O` (stereo unspecified): “inactive”; for `CCOc1ccc(N(Cc2ccccc2)C(=O)c2nc(SCC)ncc2Cl)cc1`: “inactive”. On the same count and under the same terms, then `O[C@H]1[C@H](NCc2ccco2)[C@H]2CO[C@H](O2)[C@@H]1N1CCC(Cc2ccccc2)CC1`, with “inactive”; and `CC1(CCCCc2ccccc2)COc2ccc(C(=O)N3CCNC(=O)C3)cc2N1` (stereo unspecified), with “inactive”; and `CCSc1ncc(Cl)c(C(=O)Nc2cc(C)ccc2C)n1`, with “inactive”. `O=C(c1ccc(F)cc1)N1CCN(c2cc(-c3ccc(F)cc3)[nH]n2)CC1`: the Potency entry is “inactive”.

On to `COc1ccc(OC)c2nc(-c3cccc(C)c3)c(CN3CCCC(O)C3)cc12` (stereo unspecified), for which the Potency entry was “inactive”.

As for `COCCN1C(=O)c2cccn2CC1CNC(=O)CCc1nc(-c2ccccc2)no1` (stereo unspecified), the Potency result is “inactive”. Still for that read-out and setting: then `CCOC(=O)C1CCCN(C(=O)c2c(C)oc3c2CN(Cc2ccc(C)cc2)CC3)C1` (stereo unspecified), with “inactive”; and `Cc1ccccc1N(C)C1CN(C(=O)OC(C)(C)C)C1`, with “inactive”. Consider `COc1ccc(-c2cc(-c3cnc4[nH]ccc4c3)cn3cncc23)cn1`, for which the activity change, negative = cytotoxicity was -7.15% [at 87.6 µM]. For the molecule `C[C@@H](c1ccccc1)N(C)C(=O)c1cc(COc2cccc(F)c2)[nH]n1`, the Potency result was “inactive”. On the same count and under the same terms, then `O=C(CCc1ccnc(N2CCCC2)c1)N1CCN(c2ccccc2)CC1`, with “inactive”. Same read-out and setting: then `COc1cc(CNCCOc2ccccc2)ccc1OCC(O)CN1CCOCC1` (stereo unspecified), with “inactive”. Turning to `O=C1[C@@H]2C[C@@H](CN2Cc2ccc3ccccc3n2)Oc2ccccc2N1Cc1ccccc1`, the Potency entry is “inactive”. Same read-out and setting: the same measure for `CC(C)Cc1ccc(CN2CCC3(CC2)Cc2ccccc2CNC3=O)cc1`: “inactive”; for `O=C1C2CN(Cc3ccc4[nH]ccc4c3)CCC2OCCN1Cc1ccccc1F` (stereo unspecified): “inactive”; for `O=C(C[C@@H]1CCNC[C@@H]1Cc1cc(CC2CCCCC2)on1)NC1CCCCC1`: “inactive”. In the case of `CCOc1ccc(N(Cc2ccccc2)C(=O)c2nc(S(C)(=O)=O)ncc2Cl)cc1`, the Potency is 5.62 µM (active).

Turning to `O=c1cc(-c2ccccn2)oc2c(-c3ccccc3F)nccc12`, the Potency result is “inactive”.

Take `NCc1ccccc1-c1cccc(C(F)(F)F)c1`: the Potency entry was “inactive”. The same measure, in the same setting: then `CCOC(=O)C1CCN(C(=O)C2CCc3nnc(CN[S+](C)(=O)[O-])n32)CC1` (stereo unspecified), with “inactive”. The same measure, in the same setting: the same measure for `O=c1c2nc(OCc3ccc(-n4cccn4)cc3)ccc2ncn1Cc1ccccc1`: “inactive”; for `O=C(Nc1ccccc1)N1CCC(C(=O)N2CCCC(c3nc4ccncc4[nH]3)C2)CC1` (stereo unspecified): “inactive”; for `CC(NC(=O)c1ccc(OC(F)(F)F)cc1)C(=O)N1CCN(c2ccccn2)CC1` (stereo unspecified): “inactive”.

Take `FC(F)(F)c1ccc(CN2CCCC3(CC(c4ccccc4)=NO3)C2)cc1` (stereo unspecified): the Potency result was “inactive”.

In the case of `CC(C)C(=O)N1CCC2(CC1)OC(=O)N(Cc1ccccc1F)C2(C)c1ccccc1` (stereo unspecified), the Potency result is “inactive”. On the same count and under the same terms, the same measure for `Cc1ccc(-c2noc([C@@H]3Cc4nc[nH]c4CN3Cc3cccc(C#N)c3)n2)cc1`: “inactive”. On the same count and under the same terms, then `O=C(NCc1ccccc1)[C@@H]1Cc2nc[nH]c2CN1Cc1cccc(OC(F)(F)F)c1`, with “inactive”. On the same count and under the same terms, then `COC(=O)[C@@H]1Cc2c([nH]c3ccccc23)[C@H]2C[C@H](NCCNC(C)=O)C[C@@H](c3ccc(C)cc3)N21`, with “inactive”.

Regarding `Cc1ccc(NC(=O)c2nc(S(=O)(=O)Cc3cccc(C)c3)ncc2Cl)cc1`, the Potency was 28.2 µM (active).

On to `COc1ccc(C(=O)N2CCC3(CC2)N(c2ccccc2)C(=O)CS3(=O)=O)cc1F`, for which the Potency entry is “inactive”.

As to `CSc1oc(-c2cccs2)nc1S(=O)(=O)c1ccc(Br)cc1`, the Potency entry is “inactive”. On to `COc1ccc(-c2cc3c(nc2-c2ccccc2)nc(C(=O)NCCN(C)C)n3C)cc1OC`, for which the Potency result was “inactive”. The same measure, in the same setting: then `COc1cccc(-c2cc(-c3nc(-c4ccc5nc[nH]c5c4)no3)[nH]n2)c1`, with “inactive”.
